# High-throughput results from PubChem BioAssay.
# Pf apPOL inh: Pf-apPOL inhibitors, biochemical, fluorescence; AID 1794808, 2022; Plasmodium falciparum apicoplast DNA polymerase (apPOL); inhibition, % at 10 µM; hit rate 0.25% among 210,000; Recombinant Pf-apPOL, molecular beacon fluorescence, 1.5 h
# mHTT CaM bind: mutant huntingtin-calmodulin interaction inhibitors – biochemical, AlphaScreen, primary screen | hit rate 3.6% among 190,000 | inhibition, % at 15 µM | AlphaScreen His-mHTT/GST-CaM binding, luminescence | AID 1671202, 2021 | P42858;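 also: 0% = both proteins with DMSO and 100% = one protein alone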
# Target sequence (P42858 whole entry, looked up, stated change not applied): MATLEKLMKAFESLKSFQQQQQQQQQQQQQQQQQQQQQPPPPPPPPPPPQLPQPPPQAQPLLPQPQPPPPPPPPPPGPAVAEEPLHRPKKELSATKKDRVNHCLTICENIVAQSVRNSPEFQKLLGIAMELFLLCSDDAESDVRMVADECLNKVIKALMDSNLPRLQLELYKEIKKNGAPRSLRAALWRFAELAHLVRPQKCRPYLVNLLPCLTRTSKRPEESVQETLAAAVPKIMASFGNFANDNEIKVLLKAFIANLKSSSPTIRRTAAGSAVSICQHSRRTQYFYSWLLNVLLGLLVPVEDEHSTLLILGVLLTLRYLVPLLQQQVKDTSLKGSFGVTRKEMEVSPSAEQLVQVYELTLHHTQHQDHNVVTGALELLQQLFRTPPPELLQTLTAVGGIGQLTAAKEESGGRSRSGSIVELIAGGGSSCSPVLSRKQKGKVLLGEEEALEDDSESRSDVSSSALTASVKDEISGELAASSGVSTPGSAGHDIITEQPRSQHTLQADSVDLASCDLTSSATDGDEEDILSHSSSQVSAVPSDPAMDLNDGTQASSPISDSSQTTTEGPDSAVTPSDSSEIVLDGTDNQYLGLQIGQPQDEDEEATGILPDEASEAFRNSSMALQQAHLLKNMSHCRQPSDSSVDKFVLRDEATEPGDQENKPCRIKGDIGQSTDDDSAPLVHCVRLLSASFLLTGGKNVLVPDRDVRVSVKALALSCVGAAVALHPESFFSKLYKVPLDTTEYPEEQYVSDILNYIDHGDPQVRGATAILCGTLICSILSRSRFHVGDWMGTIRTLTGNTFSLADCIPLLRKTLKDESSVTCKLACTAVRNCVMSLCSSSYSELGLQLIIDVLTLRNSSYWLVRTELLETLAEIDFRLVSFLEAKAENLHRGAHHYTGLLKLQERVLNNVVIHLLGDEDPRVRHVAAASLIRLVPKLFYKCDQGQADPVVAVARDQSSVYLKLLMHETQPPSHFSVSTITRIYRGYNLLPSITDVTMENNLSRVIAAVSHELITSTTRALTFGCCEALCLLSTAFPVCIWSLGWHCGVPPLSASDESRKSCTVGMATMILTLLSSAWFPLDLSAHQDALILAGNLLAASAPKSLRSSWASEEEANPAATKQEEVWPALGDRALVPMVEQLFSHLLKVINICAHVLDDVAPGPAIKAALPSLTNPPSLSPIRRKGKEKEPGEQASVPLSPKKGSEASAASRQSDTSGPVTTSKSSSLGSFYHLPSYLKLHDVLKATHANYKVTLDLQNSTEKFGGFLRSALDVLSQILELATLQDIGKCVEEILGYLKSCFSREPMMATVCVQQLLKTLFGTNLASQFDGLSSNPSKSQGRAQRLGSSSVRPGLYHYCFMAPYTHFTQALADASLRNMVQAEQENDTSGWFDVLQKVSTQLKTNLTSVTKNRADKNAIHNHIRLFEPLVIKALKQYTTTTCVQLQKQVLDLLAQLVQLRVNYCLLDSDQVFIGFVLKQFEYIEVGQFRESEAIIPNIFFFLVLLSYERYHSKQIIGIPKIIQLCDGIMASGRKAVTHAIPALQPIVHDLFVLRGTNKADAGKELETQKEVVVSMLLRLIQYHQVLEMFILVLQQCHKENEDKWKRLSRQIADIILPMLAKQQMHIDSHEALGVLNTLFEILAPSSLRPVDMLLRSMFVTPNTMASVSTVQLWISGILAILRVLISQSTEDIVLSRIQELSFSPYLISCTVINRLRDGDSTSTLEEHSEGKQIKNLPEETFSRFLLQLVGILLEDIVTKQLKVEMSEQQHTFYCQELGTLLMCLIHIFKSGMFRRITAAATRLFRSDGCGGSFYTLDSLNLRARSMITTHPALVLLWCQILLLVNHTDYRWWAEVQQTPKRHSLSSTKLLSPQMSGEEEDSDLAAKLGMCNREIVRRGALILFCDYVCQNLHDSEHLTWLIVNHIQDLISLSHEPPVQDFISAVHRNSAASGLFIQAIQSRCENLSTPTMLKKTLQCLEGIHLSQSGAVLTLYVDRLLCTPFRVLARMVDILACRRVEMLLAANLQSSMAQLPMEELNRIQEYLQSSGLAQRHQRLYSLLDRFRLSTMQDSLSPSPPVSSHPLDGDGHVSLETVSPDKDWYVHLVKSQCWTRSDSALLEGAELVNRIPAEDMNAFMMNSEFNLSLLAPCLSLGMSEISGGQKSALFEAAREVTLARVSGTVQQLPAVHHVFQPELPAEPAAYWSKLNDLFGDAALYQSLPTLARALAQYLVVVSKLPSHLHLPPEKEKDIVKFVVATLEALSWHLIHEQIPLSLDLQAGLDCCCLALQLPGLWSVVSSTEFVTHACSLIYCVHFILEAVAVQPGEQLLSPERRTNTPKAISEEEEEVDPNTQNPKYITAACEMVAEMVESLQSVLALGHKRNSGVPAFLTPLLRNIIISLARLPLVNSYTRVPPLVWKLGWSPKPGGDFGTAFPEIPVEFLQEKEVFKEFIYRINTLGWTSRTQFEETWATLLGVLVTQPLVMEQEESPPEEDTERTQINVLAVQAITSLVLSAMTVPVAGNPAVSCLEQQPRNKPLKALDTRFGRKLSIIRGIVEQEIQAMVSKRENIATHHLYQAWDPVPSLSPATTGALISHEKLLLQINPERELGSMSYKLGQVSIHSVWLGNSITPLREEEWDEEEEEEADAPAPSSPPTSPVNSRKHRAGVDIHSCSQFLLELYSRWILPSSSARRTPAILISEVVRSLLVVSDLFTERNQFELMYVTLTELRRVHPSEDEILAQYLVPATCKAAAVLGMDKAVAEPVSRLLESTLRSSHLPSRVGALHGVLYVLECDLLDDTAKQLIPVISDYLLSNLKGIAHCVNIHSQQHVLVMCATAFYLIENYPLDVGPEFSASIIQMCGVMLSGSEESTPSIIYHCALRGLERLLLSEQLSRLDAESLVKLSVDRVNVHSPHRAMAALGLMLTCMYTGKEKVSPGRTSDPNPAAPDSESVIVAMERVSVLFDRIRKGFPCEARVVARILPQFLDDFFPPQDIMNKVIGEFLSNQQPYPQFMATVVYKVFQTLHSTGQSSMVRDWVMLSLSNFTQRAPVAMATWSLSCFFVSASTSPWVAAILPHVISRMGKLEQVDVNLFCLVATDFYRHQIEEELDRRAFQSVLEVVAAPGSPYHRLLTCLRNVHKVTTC
# * hit, by the source's call; nt = not tested or not shown; ! = not confirmed by another sample. The full list was thinned out, with hits kept by preference. Rule as the data show it: active = inhibition above about 50%; inactive = the rest.
SMILES,Pf apPOL inh,mHTT CaM bind
O=C(Cc1ccccc1)Nc1ccc(S(=O)(=O)N2CCCC2)cc1,-8,1
Cc1cccc(CN2C(=O)CCc3c(C)nc(-c4ccncc4)nc32)c1,4,-6
O=C(NCc1ccccc1)c1cccc(CN2C(=O)C3CCCN3C(=O)c3ccccc32)c1 (centres undefined),-1,10
Cc1cccc(C(=O)N2CCCCC2c2nc(-c3ccncc3)no2)c1 (centres undefined),4,2
Cc1ccc(N2NC(=O)/C(=C\c3cccc(Br)c3)C2=O)cc1,-1,71*
COC(=O)c1sc(C(F)(F)F)c(-c2ccccc2)c1S(=O)(=O)c1ccc(C(F)(F)F)cc1,2,nt
Cc1ccc2ccc(C(Nc3ccccn3)c3ccc(N(C)C)cc3)c(O)c2n1 (centres undefined),4,100*
O=C(O)[C@@H]1CC=C[C@@H]2CCN(C3CC3)C(=O)[C@@H]21,-4,2
CCn1c(CNC(C)=O)nc2c1CN(C(=O)Nc1cccc(C)c1)CC2,2,9
O=Cc1cc(Cc2ccccc2)cc(Br)c1O,-3,100*
Cc1ccc(C(=O)Nc2nnc3ccccn23)cc1,-8,24
CC(C)N1Cc2cc(C(=O)NCCCN3CCc4ccccc4C3)sc2C1,-3,26
C=CCn1c(SCC(=O)O)nnc1-c1cccs1,-5,50*
COc1cc(-c2noc(C)c2C#Cc2ccc(N)cc2)cc(OC)c1OC,-4,13
O=C(C1CCCC1)N1CCCC(c2ccnc(Nc3cccc(F)c3)n2)C1 (centres undefined),-7,13
COc1ccc(C(=O)N2CC(=O)Nc3ccc(Cl)cc3C2c2ccc(F)cc2)c(OC)c1 (centres undefined),-3,43
Cc1ccc(C)c(-c2csc(Nc3ncccn3)n2)c1,-7,2
Fc1ccc(Cn2cnc3ccccc32)cc1,1,1
COc1ccccc1C1CC(c2ccc(F)cc2)=NN1C(=O)CN1CCC(C)CC1 (centres undefined),-4,93*
CC(O)C12c3ccccc3C(c3ccccc31)C1C(=O)N(c3cccc(Br)c3)C(=O)C12 (centres undefined),-1,19
Cc1cc(C)cc(N2CC(C(=O)N(C)Cc3ccccc3)CC2=O)c1 (centres undefined),-3,4
O=C(O)c1cc(NC(=O)c2ccccc2Br)cc(C(=O)O)c1,4,4
CCOc1ccc(N2CC(c3nnc(NC(=O)C4CC4)o3)CC2=O)cc1 (centres undefined),-3,11
Cn1ncc(N2CCCC(C(=O)NCCCc3ccccc3)C2)cc1=O (centres undefined),-6,-4
CCN(CC)c1ccc(C#N)cc1,1,nt
SMILES,Pf apPOL inh,mHTT CaM bind
O=C(NCc1ccccc1)c1ccc(NC(=O)N2CC3CCCN3c3ccccc32)cc1 (centres undefined),2,19
O=C(O)C1CCCN(c2ccc(C(F)(F)F)cc2[N+](=O)[O-])C1 (centres undefined),-1,2
O=C(Nc1ccccc1)c1coc(CN2CCN(c3ccc(Cl)cc3)CC2)n1,-2,0
CCc1ccc(C2C(C#N)=C(N)N(c3ccccc3)C3=C2C(=O)CC(C)(C)C3)s1 (centres undefined),-8,50*
COc1cc(CNc2ccc(C)c(C)c2)cc(OC)c1,0,69*
O=C(Nc1nc2n(n1)C(c1ccccc1)C=C(c1ccc(Cl)cc1)N2)c1ccco1 (centres undefined),0,49
O=C(CCc1ccccc1)N1CCC(Nc2cccnc2)C1 (centres undefined),-5,-4
CCn1cc2c3c(cccc31)CN(C(=O)Nc1ccccc1F)CC2,-1,23
CC1=C(C(=O)Nc2ccc(Cl)cc2)C(c2cccc([N+](=O)[O-])c2)n2c(nc3ccccc32)N1 (centres undefined),4,72*
NC(=O)c1cc2cc(Cl)ccc2oc1=Nc1cc(C(F)(F)F)ccc1Cl,-11,-1
CCN1CCN(C2CCN(C(=O)c3cc(C)cc(C)c3)CC2)C1=O,-2,95*
O=C1NC(=O)N(c2cccc(C(F)(F)F)c2)C(=O)/C1=C/c1ccc(O)cc1,0,52*
C=CSc1sc(Cl)c(N(C)Cc2ccccc2)c1[N+](=O)[O-],-76,64*
O=C(c1ccsc1)N1CCCN(c2cc(-c3ccc4c(c3)OCO4)[nH]n2)CC1,4,7
COc1cc(/C=C2/C(=O)N(c3ccccc3)N=C2C)cc(OC)c1O,-5,52*
Cc1ccc(C)c(N2CCN(Cc3cc4c(cc3[N+](=O)[O-])OCO4)CC2)c1,-7,32
O=C(Nc1cccc(Cl)c1)c1cc([N+](=O)[O-])ccc1NCCO,1,94*
COc1cccc(C2=NN3C(C2)c2cccc(OC)c2OC3c2cc(OC)c(OC)c(OC)c2)c1 (centres undefined),-22,48
O=C(Nc1ccncc1)c1cc(C(=O)Nc2ccncc2)cc([N+](=O)[O-])c1,-2,11
O=C(CCn1ccc(=O)[nH]c1=O)N1CCC(COCc2ccccc2)CC1,3,-4
COc1ccc([C@@H]2C[C@H](c3ccccc3)Oc3cc4c(cc32)OCO4)cc1,0,60*!
CC(C)(C)C1=CC(=NS(=O)(=O)c2ccc(F)cc2)C=C(C(C)(C)C)C1=O,-6,1
Cc1ccc(C(=O)N2CCc3c(nc4cc(-c5ccccc5Cl)[nH]n4c3=O)C2)cn1,2,25
CCN(CC)c1ccc(NC(=O)CCS(=O)(=O)c2cccc3nsnc23)c(C)c1,-2,17
COc1ccc(Cl)cc1NC(=O)CSc1nc(=O)n2cccc(C)c2n1,-6,-6
SMILES,Pf apPOL inh,mHTT CaM bind
Cc1n[nH]c(C)c1Sc1ccccc1N=Cc1cc(Br)ccc1O,-2,58*
Cc1ccc(CNC(=O)NCCC2CCN(C(=O)NC3CCCCC3)CC2)cc1,-2,6
Cn1cc2c3c(cccc31)CN(C(=O)Cc1ccc(Cl)cc1)CC2,-1,27
OC(CN1CCN(c2ccc(Cl)cc2)CC1)c1ccc2c(c1)CCN2 (centres undefined),-6,0
O=C(CSc1cn(Cc2ccc(Cl)cc2)c2ccccc12)N1CCOCC1,-3,72*
COc1ccc(NC(=O)C2CC(c3cc(OC)c(OC)c(OC)c3)=NO2)cc1OC (centres undefined),-5,46
O=C(O)c1ccc(NC2=CC(=NS(=O)(=O)c3ccccc3)c3ccccc3C2=O)cc1,7,62*
COc1ccc(Oc2ccc(C(F)(F)F)cc2NC(=O)c2ccc(OC)cc2)cc1,21,nt
CC1Cc2cc(-c3cc(COC(=O)CCn4cnc5ccccc5c4=O)no3)ccc2O1 (centres undefined),0,18
N#C/C(=C\c1ccc(O)c(O)c1)c1nc(-c2ccc3c(c2)OCO3)cs1,6,98*
Cc1cc(C)c2[nH]c3c(c2c1)CC(NC(=O)C1CCCO1)CC3 (centres undefined),-3,54*
